Reference: PubChem BioAssay (NCI)
This is part of a sample that, as a whole, favours compounds with a hit. Of some 83,000 tested, about 20% had one in any assay.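 Each cell line was grown in a 96-well plate and treated with one concentration of compound for 48 hours. Values below 10 were considered active.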 The source made the active and inactive calls.

The compounds below were run on SR leukemia (assay: NCI-60 one-dose screen, 48 h (100 = growth as untreated, 0 = no growth, -100 = all killed)). Settings: 10 µM unless noted.

SMILES	growth
Cc1nn(-c2ccccc2)c2ncnc(N/N=C/c3cccc(O)c3)c12	30.8% (inactive)
C=C1CC[C@@H]2[C@]3(C)COC(c4ccccc4)O[C@@H]3CC[C@@]2(C)[C@@H]1C/C=C1/C(=O)OC[C@H]1O (stereo partly specified)	36.9% (inactive)
CN(C)CCNC(=O)c1ccc(-c2nc3ccc4[nH]ncc4c3c3c2CCC3)cc1	-1.05% (active)
Fc1ccc(-c2cc3nc(C(Cl)Cl)nc(-c4ccc(F)cc4)n3n2)cc1	3.96% (active)
C=C(C=O)[C@@H]1CC[C@]2(C)[C@H](C(=O)C=C3[C@H]4C[C@](C)(C(=O)OC)CC[C@]4(C)CC[C@]32C)[C@@]1(C)CCC#N	-9.31% (active)
CCc1ccc(SC2c3ccc(N(CC)CC)cc3Oc3nc(N)c(C#N)c(N)c32)cc1 (stereo unspecified)	-0.413% (active)
CCOC(=O)C1=NNC(c2ccc(Cl)cc2)C1C(=O)N1C(=S)NC(=O)C1CC(C)C (stereo unspecified)	96.8% (inactive)
C#CCn1cccc1CNc1ccc(OC)cc1	-36.1% (active)
NC(N)=Nc1ccc(Oc2cccc(NC(N)=Nc3ccc(Br)cc3)c2)cn1	34.5% (inactive)
CC1(C)CC[C@]2(CN)CC[C@]3(C)C(=CC[C@@H]4[C@@]5(C)CCCNC(C)(C)[C@@H]5CC[C@]43C)[C@H]2C1	61.7% (inactive)
O=C1C(c2ccccc2)=C(N2CCc3ccccc32)OC1(Cl)Cl	17.5% (inactive)
CC(=O)c1nnn(-c2c(C(=O)n3nc(C)cc3C)sc(=S)n2-c2ccccc2)c1C	109% (inactive)
COC(=O)C1(C)CCC[C@]2(C)[C@H]3C[C@H]4C(C(C)C)=C[C@]3(CC[C@@H]12)[C@H]1[C@@H]4[C@@H](OC(=O)c2ccco2)CC[C@@H]1OC(=O)c1ccco1 (stereo partly specified)	93.4% (inactive)
CC(=O)N1C(=S)NC(=O)C1CC(C)C (stereo unspecified)	101% (inactive)
C#Cc1ccc(C(=O)NCc2ccc(/C=C/C(=O)c3nccn3C)cc2)cc1	4.33% (active)
Cn1ccnc1C(=O)/C=C/c1ccc(NC(=O)c2ccc(F)cc2)cc1	8.3% (active)
O=C(O)c1ccc(-n2cc(CNc3cccc(Cl)c3)c(-c3ccc(F)cc3)n2)cc1	130% (inactive)
CCC1=Cc2cc(OC)ccc2OC12C=Cc1cc(OC)ccc1O2 (stereo unspecified)	15.8% (inactive)
CCO/C=N/C1=C(C#N)C(c2ccc(OC)cc2)c2sc3c(C)cccc3c2O1 (stereo unspecified)	17.9% (inactive)

SMILES	growth
COc1cccc(O)c1/C=C(/C)c1ccc2c(OC)cccc2[o+]1	87.6% (inactive)
C#CCNC1CCC(c2csc(C#C)n2)=C1C (stereo unspecified)	2.46% (active)
CCO/C=N/C1=C(C#N)C(c2ccc(OC)cc2)c2sc3c(CC)cccc3c2O1 (stereo unspecified)	20.1% (inactive)
C=CCn1c(SCC(=O)Nc2ccc(C(=O)/C=C/c3ccc(Cl)cc3)cc2)nnc1-c1c[nH]c2ccccc12	71.1% (inactive)
N#Cc1cccc(CN2CCC3=C(C2)C(=O)N(Cc2ccc(Cl)cc2)C2=NCCCN23)c1	27.6% (inactive)
CCN(CC)c1cn(-c2ccc(S(N)(=O)=O)cc2)nn1	97% (inactive)
CCCCCc1ccc(S(=O)(=O)Nc2cccc(-c3csc(NC(=O)CCCCCN4CCN(C)CC4)n3)c2)cc1	-31.4% (active)
CCCCCc1ccc(S(=O)(=O)Nc2cc(-c3csc(NC(=O)CN4CCN(C)CC4)n3)ccc2OC)cc1	-20.3% (active)
COc1ccccc1NCc1cccn1Cc1ccc(F)cc1	100% (inactive)
CC(=O)c1cc(C(=O)c2ccc(Br)cc2)n2cc(C)cc(C)c12	77.1% (inactive)
O=C1Nc2ccccc2/C1=C/c1ccc(COCC2CO2)n1-c1ccc(O)cc1 (stereo unspecified)	100% (inactive)
C/C(=N\O)[C@H]1C[C@]23CC[C@]4(C)[C@H](CC[C@@H]5[C@@]6(C)CC/C(=N/O)C(C)(C)[C@@H]6CC[C@]54C)[C@H]2[C@H](C)C1(C)OC3	98.7% (inactive)
NC(N)=Nc1ccc(Oc2cccc(Oc3ccc(Cl)c(C(F)(F)F)c3)c2)cn1	-58.9% (active)
COc1ccc([C@@H]2c3[nH]c4ccccc4c3C[C@H]3C(=O)N(C4CCN(CC5CCCCC5)CC4)CC(=O)N23)c(OC)c1	25.9% (inactive)
COc1ccc(C2CC(c3ccc(Nc4nc(NCCO)nc(N5CCOCC5)n4)cc3)=Nc3c(N)nc(N)nc3N2)cc1 (stereo unspecified)	105% (inactive)
Cc1ccc2c(c1)Oc1nc(N)c(C#N)c(N)c1C2Sc1ccc(F)cc1 (stereo unspecified)	-15.6% (active)
O=C(CCn1c[n+](CC(=O)c2ccc(-c3ccccc3)cc2)c2ccccc21)Nc1cccc2cccnc12	9.22% (active)
O=S(=O)(NCCNc1nccc(-n2cnc3ccccc32)n1)c1ccc(Cl)cc1	96.3% (inactive)
O=C1CCCc2nc(Nc3ccc(S(=O)(=O)Nc4ccc([N+](=O)[O-])cc4)cc3)ncc21	105% (inactive)

Each compound was assayed on RPMI-8226 leukemia in the same assay as above. Settings: 10 µM unless noted.

SMILES	growth
Cc1nn(-c2ccccc2)c2ncnc(N/N=C/c3cccc(O)c3)c12	22.7% (inactive)
C=C1CC[C@@H]2[C@]3(C)COC(c4ccccc4)O[C@@H]3CC[C@@]2(C)[C@@H]1C/C=C1/C(=O)OC[C@H]1O (stereo partly specified)	28.2% (inactive)
CN(C)CCNC(=O)c1ccc(-c2nc3ccc4[nH]ncc4c3c3c2CCC3)cc1	-15.7% (active)
Fc1ccc(-c2cc3nc(C(Cl)Cl)nc(-c4ccc(F)cc4)n3n2)cc1	3.43% (active)
C=C(C=O)[C@@H]1CC[C@]2(C)[C@H](C(=O)C=C3[C@H]4C[C@](C)(C(=O)OC)CC[C@]4(C)CC[C@]32C)[C@@]1(C)CCC#N	-16.5% (active)
CCc1ccc(SC2c3ccc(N(CC)CC)cc3Oc3nc(N)c(C#N)c(N)c32)cc1 (stereo unspecified)	-29.6% (active)
CCOC(=O)C1=NNC(c2ccc(Cl)cc2)C1C(=O)N1C(=S)NC(=O)C1CC(C)C (stereo unspecified)	95% (inactive)
C#CCn1cccc1CNc1ccc(OC)cc1	-58.8% (active)
NC(N)=Nc1ccc(Oc2cccc(NC(N)=Nc3ccc(Br)cc3)c2)cn1	51.4% (inactive)
CC1(C)CC[C@]2(CN)CC[C@]3(C)C(=CC[C@@H]4[C@@]5(C)CCCNC(C)(C)[C@@H]5CC[C@]43C)[C@H]2C1	81.3% (inactive)
O=C1C(c2ccccc2)=C(N2CCc3ccccc32)OC1(Cl)Cl	8.06% (active)
CC(=O)c1nnn(-c2c(C(=O)n3nc(C)cc3C)sc(=S)n2-c2ccccc2)c1C	101% (inactive)
COC(=O)C1(C)CCC[C@]2(C)[C@H]3C[C@H]4C(C(C)C)=C[C@]3(CC[C@@H]12)[C@H]1[C@@H]4[C@@H](OC(=O)c2ccco2)CC[C@@H]1OC(=O)c1ccco1 (stereo partly specified)	99.5% (inactive)
CC(=O)N1C(=S)NC(=O)C1CC(C)C (stereo unspecified)	99% (inactive)
C#Cc1ccc(C(=O)NCc2ccc(/C=C/C(=O)c3nccn3C)cc2)cc1	6.86% (active)
Cn1ccnc1C(=O)/C=C/c1ccc(NC(=O)c2ccc(F)cc2)cc1	10.6% (inactive)
O=C(O)c1ccc(-n2cc(CNc3cccc(Cl)c3)c(-c3ccc(F)cc3)n2)cc1	89.2% (inactive)
CCC1=Cc2cc(OC)ccc2OC12C=Cc1cc(OC)ccc1O2 (stereo unspecified)	19.5% (inactive)
CCO/C=N/C1=C(C#N)C(c2ccc(OC)cc2)c2sc3c(C)cccc3c2O1 (stereo unspecified)	0.107% (active)

SMILES	growth
COc1cccc(O)c1/C=C(/C)c1ccc2c(OC)cccc2[o+]1	109% (inactive)
C#CCNC1CCC(c2csc(C#C)n2)=C1C (stereo unspecified)	-28.1% (active)
CCO/C=N/C1=C(C#N)C(c2ccc(OC)cc2)c2sc3c(CC)cccc3c2O1 (stereo unspecified)	12.7% (inactive)
C=CCn1c(SCC(=O)Nc2ccc(C(=O)/C=C/c3ccc(Cl)cc3)cc2)nnc1-c1c[nH]c2ccccc12	2.66% (active)
N#Cc1cccc(CN2CCC3=C(C2)C(=O)N(Cc2ccc(Cl)cc2)C2=NCCCN23)c1	18.7% (inactive)
CCN(CC)c1cn(-c2ccc(S(N)(=O)=O)cc2)nn1	103% (inactive)
CCCCCc1ccc(S(=O)(=O)Nc2cccc(-c3csc(NC(=O)CCCCCN4CCN(C)CC4)n3)c2)cc1	-22.5% (active)
CCCCCc1ccc(S(=O)(=O)Nc2cc(-c3csc(NC(=O)CN4CCN(C)CC4)n3)ccc2OC)cc1	-27% (active)
COc1ccccc1NCc1cccn1Cc1ccc(F)cc1	95.2% (inactive)
CC(=O)c1cc(C(=O)c2ccc(Br)cc2)n2cc(C)cc(C)c12	62.9% (inactive)
O=C1Nc2ccccc2/C1=C/c1ccc(COCC2CO2)n1-c1ccc(O)cc1 (stereo unspecified)	95.7% (inactive)
C/C(=N\O)[C@H]1C[C@]23CC[C@]4(C)[C@H](CC[C@@H]5[C@@]6(C)CC/C(=N/O)C(C)(C)[C@@H]6CC[C@]54C)[C@H]2[C@H](C)C1(C)OC3	124% (inactive)
NC(N)=Nc1ccc(Oc2cccc(Oc3ccc(Cl)c(C(F)(F)F)c3)c2)cn1	-49.5% (active)
COc1ccc([C@@H]2c3[nH]c4ccccc4c3C[C@H]3C(=O)N(C4CCN(CC5CCCCC5)CC4)CC(=O)N23)c(OC)c1	53.6% (inactive)
COc1ccc(C2CC(c3ccc(Nc4nc(NCCO)nc(N5CCOCC5)n4)cc3)=Nc3c(N)nc(N)nc3N2)cc1 (stereo unspecified)	108% (inactive)
Cc1ccc2c(c1)Oc1nc(N)c(C#N)c(N)c1C2Sc1ccc(F)cc1 (stereo unspecified)	-24.1% (active)
O=C(CCn1c[n+](CC(=O)c2ccc(-c3ccccc3)cc2)c2ccccc21)Nc1cccc2cccnc12	3.25% (active)
O=S(=O)(NCCNc1nccc(-n2cnc3ccccc32)n1)c1ccc(Cl)cc1	99.4% (inactive)
O=C1CCCc2nc(Nc3ccc(S(=O)(=O)Nc4ccc([N+](=O)[O-])cc4)cc3)ncc21	100% (inactive)
